# Vif-APOBEC3G blk: blocks the Vif interaction with human APOBEC3G. Q9HC16. HeLa A3G-eYFP + Vif (tagged APOBEC3G with the HIV-1 protein that degrades it), YFP fluorescence, overnight. Potency, µM (top dose mostly 46.1 µM), for inactives: at the top dose activity, negative = active, most hits filed as inhibitors. 410,000 tested, 0.076% active. AID 602310; also: potency is read from the fitted curve at half-maximal effect; % is scaled to controls: 0 for no effect and ±100 for the full control effect; nearly all actives have a fitted effect of over 60% in size
#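 Read-out is eYFP fluorescence (Ex 488/Em 500-530) from Vif-expressing HeLa A3G-eYFP cells; more signal means A3G escaped Vif-mediated degradation. Cells plated overnight, compound pinned in, incubated overnight at 37 deg C.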
# GCN5L2 inh: blocks human GCN5L2 histone acetyltransferase. Q92830. GCN5L2 HAT assay, ThioGlo1 CoA-SH fluorescence. Potency, µM (series often up to 58.9 µM), inactives show top-dose activity change, negative = inhibition, usual class: inhibitors. 390,000 tested, 0.21% active; also: potency is read from the fitted curve at half-maximal effect; % is scaled to controls: 0 for no effect and ±100 for the full control effect
#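 Enzyme at 20nM final was mixed with library compounds for 15 min at room temperature. Peptide H3(1-25) at 75uM, acetyl-CoA at 70uM and ThioGlo1 at 50uM were then added. Plates were read immediately and after 20 min (Ex340nm/Em540nm).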
# IL2 activator: activators of IL-2. IL-2 activation reporter assay, cell-based qHTS; stimulated with anti-CD3/CD4/CD28 beads; in transgenic mouse T cells. activation, % (series mostly up to about 46 µM). 360,000 tested, 0.065% active; in the data active = activation above about 50%; inconclusive = mostly about 30% to 49%; also: 0% is about no effect
#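 Quantitative HTS in unstimulated transgenic mouse T cells, with memory T cells as non-tolerant control and PMA/ionomycin as tolerance-bypass control. Compound pretreatment lasted 60 minutes before 18 h bead stimulation; EGFP/DsRed fluorescence read.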
# PKM2 activator: increases activity of human pyruvate kinase M2; P14618; purified PKM2, Kinase-Glo ATP luminescence, activation; response scale: 0% is enzyme alone, no compound; Potency, µM (series often up to 57.5 µM), inactives show at the highest dose activation, hits mostly activators; 260,000 tested, 0.34% active; also: potency is read from the fitted curve at half-maximal effect; % is scaled to controls: 0 for no effect and ±100 for the full control effect; nearly all actives have a fitted effect of over 55% in size
#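 Purified hPK-M2 (>95% pure) converted ADP (0.1 mM final) to ATP with 0.5 mM PEP in 50 mM imidazole pH7.2, KCl, MgCl2, Tween 20, BSA; 1 h at room temperature. ATP detected by Kinase-Glo luminescence.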
# Vif-A3F inh: blocks the Vif interaction with APOBEC3F; HeLa A3F-eYFP + Vif (tagged APOBEC3F with the HIV-1 protein that degrades it), YFP fluorescence increase; Potency, µM (top dose mostly 46.1 µM), for inactives: at the top dose activity, negative = active; 390,000 tested, 0.2% active; AID 602313; also: potency is read from the fitted curve at half-maximal effect; % of control where 0% means no effect; nearly all actives have a fitted effect of over 65% in size
#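 Fluorescence increase (Ex 488/Em 500-530) after overnight compound treatment at 37 deg C flags inhibition of Vif-driven A3F-eYFP loss in stable HeLa A3F-eYFP/Vif cells seeded overnight beforehand.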
# RGS12 GoLoco inh: RGS12 GoLoco-Gai1 interaction inhibition; P63096; Gai1:RGS12 GoLoco peptide FP, rhodamine, 10 min; Potency, µM (top dose mostly 61.6 µM), without a hit: at the top dose activity, negative = inhibition, hits mostly inhibitors; 230,000 tested, 0.44% active; active = well fitted inhibition curve with a large enough effect, not every such curve was filed as active; inactive = no such curve, though single readings can be large or run the other way; also: potency is read from the fitted curve at half-maximal effect; % is scaled to controls: 0 for no effect and ±100 for the full control effect; nearly all actives have a fitted effect of over 30% in size
# Target sequence (P63096 whole entry, looked up): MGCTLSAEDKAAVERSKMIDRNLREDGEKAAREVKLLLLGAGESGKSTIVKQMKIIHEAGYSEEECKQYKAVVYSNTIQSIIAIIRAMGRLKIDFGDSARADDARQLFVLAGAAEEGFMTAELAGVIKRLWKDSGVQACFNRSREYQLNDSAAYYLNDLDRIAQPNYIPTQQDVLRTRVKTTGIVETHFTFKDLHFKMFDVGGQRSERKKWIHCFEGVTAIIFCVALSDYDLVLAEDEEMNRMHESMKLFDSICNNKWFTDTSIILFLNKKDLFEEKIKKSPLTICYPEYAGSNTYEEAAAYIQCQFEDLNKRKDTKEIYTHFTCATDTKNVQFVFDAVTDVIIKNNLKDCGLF
# Active calls of the source: *; u = inconclusive; x = not tested or not shown; [ ] = another dose, or the depositor's remark. Rows were chosen to be rich in hits. Some 0.77% of all compounds tested hit in one or more screens of this group. Unless noted, calls follow the shape of the dose curve; as a rule, active = well fitted curve in the direction sought with a large enough effect; inconclusive = small, poorly fitted or top-dose-only effect, or another doubt; inactive = no such curve, though single readings can be large; an effect the other way counts as inactive or inconclusive.
SMILES,Vif-APOBEC3G blk,GCN5L2 inh,IL2 activator,PKM2 activator,Vif-A3F inh,RGS12 GoLoco inh
COCCNC(=S)N/N=C/c1ccccc1C(=O)O,1%,1%,-4,-8%,6%,1%
CC1=C/C(=C\C=C(C#N)C#N)N(C)c2ccccc21,1.8µM*,-5%,-36,-2%,u,131%
COc1ccc(-c2cnc3c(NC=O)cc(-c4ccccc4)cn23)cc1OC,1.8µM*,x,-1,x,x,x
CC(C)CC[n+]1ccccc1/C=C/c1ccc(N(C)C)cc1,10µM*,-5%,20,x,7.9µM*,x
Cc1nc2ccc(NS(=O)(=O)c3cccc([N+](=O)[O-])c3)cc2s1,0%,3%,-1,x,2%,x
O=C(NCCCN1CCOCC1)c1cc(-c2cccs2)on1,1%,-2%,-1,1%,-15%,-5%
COc1ccc(C(=O)NCCN2C(=O)S/C(=C\c3cccnc3)C2=O)c(OC)c1OC,0%,2%,-1,u,4%,9%
COC(=O)c1cc2c(-c3ccccc3)cc3ccccn3c-2c1C(=O)OC,0%,-7%,0,5%,3%,49%
Cc1csc(NC(=O)CCC(=O)N(CC(=O)NC2CCCC2)Cc2ccccc2)n1,u,0%,3,4%,11µM*,x
COc1cc(NS(=O)(=O)c2cc3c(cc2C)NC(=O)CO3)cc(OC)c1,0%,-8%,-3,7.1µM*,5%,x
CCOC(=O)c1c(C)oc2nc(C)nc(N3CCN(c4ccccc4)CC3)c12,-8%,-3%,x,x,1%,x
CC(=O)c1cc(O)c2ccccc2c1O,u,u,0,3%,u,14µM*
O=C(COC(=O)C1CC1)c1c[nH]c2ccccc12,-1%,0%,-1,-4%,-1%,7%
CC(C)Oc1ccc(CNC(=O)CN2C(=O)CCc3cc(S(=O)(=O)N4CCCCC4)ccc32)cc1,5%,1%,x,x,0%,x
CN1CC(O)C2=CC(=O)C(=O)C=C21 (centres undefined),x,14µM*,x,x,x,3.5µM*
CCOCCCNC(=O)c1ccc(CN2CCc3ccccc3C2)cc1,-1%,x,-1,x,-6%,x
CSc1ccc(CNC(=O)Cn2ccc3cc(S(=O)(=O)N4CCCC4)ccc32)cc1,0%,-8%,x,x,3%,x
Cc1c(C(=O)OCC2CCCO2)[nH]c2c1C(=O)CC(c1ccco1)C2 (centres undefined),u,u,-1,20µM*,-10%,14%
O=c1[nH]c(/C=C/c2ccccc2F)nc2ccccc12,u,-4%,2,-11%[11.5 µM],-8%,x
CCN(CC)c1ccc2cc(-c3nc(-c4ccc(Cl)cc4Cl)cs3)c(=O)oc2c1,-21%,-6%,x,x,7.1µM*,x
COc1ccc2nc(Cl)c(C3CC(c4ccco4)=NN3C(=O)CCCC(=O)O)cc2c1 (centres undefined),1%,u,-1,22µM*,1%,3%
Cc1nn(C)cc1CN(C)C(=O)c1ccc(OC2CCN(Cc3ccccn3)CC2)cc1,2%,-5%,-2,x,-19%,x
COc1ccccc1NS(=O)(=O)c1cc(NC(=O)c2[nH]c(C)c(C(C)=O)c2C)ccc1N1CCOCC1,-22%,0%,-3,16µM*,-23%,13%
CSC1=NC2C(N1)N(C)C(=O)N2C (centres undefined),2%,-4%,-1,1%,-12%,16µM*
O=C(N/C=C/c1ccco1)NCc1ccccc1,-3%,u,1,x,-1%,35%
NC(=O)CC(NC(=O)Cc1ccc(Br)cc1)c1ccc(NCCc2ccccc2F)c([N+](=O)[O-])c1 (centres undefined),-8%,-8%,0,1.6µM*,5%,3%
CCCn1nc(-c2ccccc2)c2nc3ccccc3nc21,-13%,-9%,1,0%,u,-3%
O=C(N/N=C/c1ccc(OCCCF)cc1)c1cc(OCC(F)(F)F)ccc1OCC(F)(F)F,-6%,0.89µM*,-2,0%,-1%,6%

# Compound activity as filed in PubChem BioAssay.
